Values quoted from earlier work in PubChem BioAssay AID977611.
The campaign covered roughly 3,900 compounds. About 3,900 (100%) were called active. No cut-off is given here; in the data, nearly all actives have Kd up to about 4200 µM. The set was probably picked from earlier hits. Some of the results follow. Numbered stars: 1 amine (or outer) side, 2 acyl side, 3 side chain; on linkers, the order of the positions; unused ones are H or OH. Where a SMILES comes first, the peptide text is derived from it. Square brackets hold non-standard residues; d marks the D form. Peptide text beside a SMILES is read from it. X1 = C[n+]1cc(C[C@H](N[*:1])C(=O)[*:2])n(CCCCCCCCc2ccccc2)c1; Thr(P(OH)3+) = C[C@@H](O[P+](O)(O)O)[C@H](N)C(=O)O

Test: PubChem AID 977611
Details: PDB protein-ligand complexes, literature Kd

## CC[C@H](C)[C@H](NC(=O)[C@H](CO)NC(=O)[C@@H]1CCCN1C(=O)[C@H](C)N)C(=O)N[C@@H](CC(=O)O)C(=O)N[C@@H](CCCNC(N)N)C(=O)N[C@@H](CO)C(=O)N[C@H](C(=O)N[C@@H](CCCCN)C(=O)N1CCC[C@H]1C(=O)N[C@@H](C)C(=O)O)[C@@H](C)O (HELM PEPTIDE1{A.P.S.I.D.[NC(N)NCCC[C@H](N[*:1])C(=O)[*:2]].S.T.K.P.A}$$$$V2.0)
protein: mouse Gads T cell adaptor C-terminal SH3 domain, PDB entry 1h3h
  Kd: 0.22 µM (active)

## CC(C)(CO[P+](O)(O)O[P+](O)(O)OC[C@H]1O[C@@H](n2cnc3c(N)ncnc32)[C@H](O)[C@@H]1O[P+](O)(O)O)[C@@H](O)C(=O)NCCC(=O)NCCSC(=O)CC[C@@H]1C(=O)CC[C@]2(C)C(=O)CC[C@@H]12
protein: HTH-type transcriptional repressor KstR2, PDB entry 4w97
  Kd: 0.08 µM (active)

## CC(C)(CO[P+](O)(O)O[P+](O)(O)OC[C@H]1O[C@@H](n2cnc3c(N)ncnc32)[C@H](O)[C@@H]1O[P+](O)(O)O)[C@@H](O)C(=O)NCCC(=O)NCCSC(=O)c1ccc2ccccc2c1O
protein: 1,4-Dihydroxy-2-naphthoyl-CoA synthase MenB, PDB entry 4qij
  Kd: 2.9 µM (active)

## H-KTKLL-OH
protein: Coatomer subunit beta', PDB entry 4j78
  Kd: 22.5 µM (active)

## H-LKTKLL-OH
protein: coatomer alpha subunit, PDB entry 4j8b
  Kd: 16.1 µM (active)

## O=C(Nc1ccc2[nH]nc(-c3ccncc3)c2c1)[C@@H]1CCN(CC(=O)N2CCN(c3ccc(-c4ncccn4)cc3)CC2)C1
protein: Mitogen-activated protein kinase 1 ERK2, PDB entry 4qta
  Kd: 0.2 µM (active)

## CC(=O)c1ccc(N2CCN(C(=O)CN3CC[C@@H](C(=O)Nc4ccc(O)c(Cl)c4)C3)CC2)cc1
protein: Mitogen-activated protein kinase 1 ERK2, PDB entry 4qyy
  Kd: 0.05 µM (active)

## C/C(=N\Nc1nc2ccccc2s1)c1ccc(-c2cccc(S(=O)(=O)NC(=O)CCCCCc3ccccc3)c2)o1
protein: BCL-2-LIKE PROTEIN 1, PDB entry 3zk6
  Kd: 0.46 µM (active)

## CNCc1ccc(C(F)(F)F)cc1
protein: Dihydropteroate synthase BaDHPS, PDB entry 4nl1
  Kd: 130 µM (active)

## Nc1ncnc2c1ncn2[C@@H]1O[C@@H]2CO[P+](O)(O)O[C@H]3[C@@H](O)[C@H](n4cnc5c(N)ncnc54)O[C@@H]3CO[P+](O)(O)O[C@H]2[C@H]1O
PDB entry 4qsh
  Kd: 8 µM (active)
protein: PstA, PDB entry 4wk1
  Kd: 1.3 µM (active)
protein: Staphylococcus aureus PII-like signal transduction protein PstA, PDB entry 4d3h
  Kd: 0.37 µM (active)

## Nc1ncnc2c1ccn2[C@@H]1O[C@@H]2CO[P+](O)(O)O[C@H]2[C@H]1O
protein: Potassium/sodium hyperpolarization-activated cyclic nucleotide-gated channel 4 hHCN4, PDB entry 4nvp
  Kd: 0.027 µM (active)

## CC(C)CC(=O)C(O)(O)[C@@H](O)CO[P+](O)(O)O
protein: Transcriptional regulator LsrR, PDB entry 4l50
  Kd: 0.88 µM (active)

## CC(=O)C(O)(O)[C@@H](O)CO[P+](O)(O)O
protein: Transcriptional regulator LsrR, PDB entry 4l4z
  Kd: 2.1 µM (active)

## CC(CO)CCC[P+](O)(O)O[P+](O)(O)O (stereo not drawn)
protein: Intracellular B30.2 Domain of BTN3A1, PDB entry 4n7u
  Kd: 0.51 µM (active)

## Nc1nc2c([nH]c[n+]2[C@@H]2O[C@@H]3CO[P+](O)(O)O[C@H]3[C@H]2O)c(=O)[nH]1
protein: Cyclic nucleotide-gated potassium channel mll3241, PDB entry 4muv
  Kd: 1.73 µM (active)

## Nc1nc2c([nH]c[n+]2[C@@H]2O[C@H](CO[P+](O)(O)O[P+](O)(O)O[P+](O)(O)O)[C@@H](O)[C@H]2O)c(=O)[nH]1
protein: GTPase domain of Septin 10 from Schistosoma mansoni, PDB entry 4kva
  Kd: 115 µM (active)
protein: eukaryotic translation initiation factor eIF5B (517-858) from Chaetomium thermophilum, PDB entry 4ncn
  Kd: 2.12 µM (active)

## Nc1nc2c([nH]c[n+]2[C@@H]2O[C@H](CO[P+](O)(O)O[P+](O)(O)C[P+](O)(O)O)[C@@H](O)[C@H]2O)c(=O)[nH]1
protein: Interferon-induced GTP-binding protein Mx1 stalkless-MxA, PDB entry 4p4s
  Kd: 11.5 µM (active)

## Nc1nc2c([nH]c[n+]2[C@@H]2O[C@H](CO[P+](O)(O)O[P+](O)(O)O)[C@@H](O)[C@H]2O)c(=O)[nH]1
protein: Ferrous iron uptake transporter protein B FeoB(A143S mutant), PDB entry 4non
  Kd: 5.71 µM (active)
protein: GTPase domain of Septin 10 from Schistosoma mansoni, PDB entry 4kv9
  Kd: 146 µM (active)
protein: Interferon-induced GTP-binding protein Mx1 stalkless-MxA, PDB entry 4p4t
  Kd: 41 µM (active)
protein: Mitochondrial dynamic protein MID51, PDB entry 4nxv
  Kd: 3.8 µM (active)

## CCCCCCCCCCC[C@@H](O)CC(=O)O[C@@H]1[C@@H](N)[C@@H](O[P+](O)(O)O[P+](O)(O)OC[C@H]2O[C@@H](n3ccc(=O)[nH]c3=O)[C@H](O)[C@@H]2O)O[C@H](CO)[C@H]1O
protein: UDP-3-O-[3-hydroxymyristoyl] N-acetylglucosamine deacetylase, PDB entry 4mdt
  Kd: 10 µM (active)

## CC(=O)N[C@H]1[C@@H](O[P+](O)(O)O[P+](O)(O)OC[C@H]2O[C@@H](n3ccc(=O)[nH]c3=O)[C@H](O)[C@@H]2O)O[C@H](CO)[C@@H](O)[C@@H]1O
protein: UDP-N-acetylglucosamine 1-carboxyvinyltransferase(C115D mutant), PDB entry 3v4t
  Kd: 77 µM (active)
protein: UDP-N-acetylglucosamine 1-carboxyvinyltransferase, PDB entry 3upk
  Kd: 50 µM (active)

## CC1=C(SC[C@H](NC(=O)CC[C@H](N)C(=O)O)[C@H](O)NCC(=O)O)C(=O)c2ccccc2C1=O
protein: protein yqjG, PDB entry 4g0k
  Kd: 4.3 µM (active)

## CCCCCCCCCCCCOS(O)(O)O
protein: Beta-lactoglobulin, PDB entry 4gny
  Kd: 52 µM (active)

## CC[C@H](C)[C@H](NC(=O)[C@@H](NC(=O)[C@H](CC(C)C)NC(=O)[C@H](CCC(=O)O)NC(=O)[C@H](CCC(=O)O)NC(=O)[C@H](CCC(N)=O)NC(=O)[C@@H]1CCCN1C(=O)[C@H](CC(=O)O)NC(=O)[C@H](CO)NC(=O)CNC(=O)[C@H](Cc1ccc(O)cc1)NC(=O)[C@H](CC(C)C)NC(=O)[C@H](CCC(=O)O)NC(=O)[C@H](C)NC(=O)[C@H](CC(C)C)NC(=O)[C@@H](N)CCSC)[C@@H](C)CC)C(=O)O
protein: mouse Partitioning defective 3 homolog, PDZ 3 domain, PDB entry 2koh
  Kd: 6 µM (active)

## CC(=O)N1CCC[C@H]1C(=O)N[C@@H](CC(C)C)C(=O)N[C@@H](Cc1c[n+](C)cn1CCCCCCCCc1ccccc1)C(=O)N[C@@H](CO)C(=O)N[C@H](C(N)=O)[C@@H](C)O[P+](O)(O)O (Ac-PL[X1]S[Thr(P(OH)3+)]-NH2)
protein: Serine/threonine-protein kinase PLK1 PBD, PDB entry 4o6w
  Kd: 0.003 µM (active)
